Experimental data as given in the supplement of paper PMC10732440.
± gives the standard deviation of the averaged measurements.

system: Caenorhabditis elegans N2 infected with Nematocida parisii ERTm1; assay: progeny production relative to DMSO uninfected control; higher = more progeny despite microsporidia infection (inhibition of infection with low host toxicity); settings: infection time 6 days; 40 µM
Experimental: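 Bleach-synchronised C. elegans N2 L1 larvae (100 per well) were grown in 96-well plates in K-medium with 5x E. coli OP50 and 15,000 N. parisii spores/uL, plus Pandemic Response Box compound at 100 uM or 40 uM (1% DMSO), for 6 days at 21 C with shaking. Worms were stained with Rose Bengal, scanned on a flatbed scanner and counted with WorMachine. Progeny production is given as % of the DMSO uninfected control (triplicate wells), so higher values mean the compound restores progeny despite infection.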

With CC(C)=CCC/C(C)=C/CNCCNC1C2CC3CC(C2)CC1C3 (stereo not given) as the compound, how does the progeny production read?
The progeny production was 6.62 ± 1.2%.

With CC(=O)N[C@H](C)C(=O)N[C@H](Cc1ccccc1)C(=O)O as the compound, how does the progeny production read?
The progeny production was 9.08 ± 7.2%.

Fc1cccc(Cl)c1C1CC(c2ccc(Cl)cc2)Nc2nnnn21 (stereo not given) was tested. Which progeny production did it give?
Its progeny production is 4.5 ± 4.2%.

How did the progeny production turn out when Cc1ccccc1NC(=O)Nc1cccc([N+](=O)[O-])c1 was run?
Its progeny production is 4.55 ± 2.1%.

For CN(C/C=C/C#CC(C)(C)C)Cc1cccc2ccccc12, which progeny production is on record?
Its progeny production is 5.74 ± 2.2%.

NS(=O)(=O)c1ccc(NC(=O)NC(c2ccccc2)c2ccccc2)cc1 was tested. Which progeny production did it give?
The progeny production was 6.18 ± 1.6%.

CCO/N=C/c1ccc(OCCCCN2CCN(c3ccncc3)C2=O)cc1 was tested. Which progeny production did it give?
Its progeny production is 5.24 ± 4.2%.

For N[C@H](CCC(=O)N[C@@H](Cc1c[nH]c2ccccc12)C(=O)O)C(=O)O, which progeny production is on record?
Its progeny production is 6.53 ± 2.2%.

How did the progeny production turn out when Nc1nc(N)c2c(Sc3ccccc3)cccc2n1 was run?
The progeny production was 3.69 ± 1.5%.

Which progeny production does the source give for O=C1[C@H](CC[C@H](O)c2ccc(F)cc2)[C@@H](c2ccc(O)cc2)N1c1ccc(F)cc1 here?
Its progeny production is 6.94 ± 2.7%.

Which progeny production does the source give for NC[C@H]1OB(O)c2c(OCCCO)cccc21 here?
The progeny production was 4.23 ± 2.7%.

With Nc1nc2c(Cc3cccnc3)c[nH]c2c(=O)[nH]1 as the compound, how does the progeny production read?
Its progeny production is 5.79 ± 0.11%.

C/C(=N\NC(=O)C1CC1c1ccccc1)c1ccc(NC(=O)c2ccco2)cc1 (stereo not given) was tested. Which progeny production did it give?
The progeny production was 2.3 ± 0.95%.

Which progeny production does the source give for O=C(Nc1ccc(N2CCN(C(=O)c3ccccc3)CC2)cc1)c1ccc2c(c1)OCO2 here?
Its progeny production is 5.03 ± 1.4%.

Which progeny production does the source give for O=C(CCc1ccc2c(c1)OCO2)NCc1ccc(-c2ccccc2F)cc1 here?
The progeny production was 5.04 ± 3.2%.

For O=C(O)c1ccc(-n2nc(-c3ccccc3O)nc2-c2ccccc2O)cc1, which progeny production is on record?
The progeny production was 4.83 ± 3%.

Nc1nc2c(ncn2/C=C2/CC2(CO)CO)c(=O)[nH]1 was tested. Which progeny production did it give?
Its progeny production is 3.83 ± 2.6%.

Which progeny production does the source give for O=C(O)CCNC(=O)c1ccccc1 here?
The progeny production was 13 ± 12%.

For CCCCCCCCCN1C[C@@H](O)[C@H](O)[C@@H](O)[C@@H]1CO, which progeny production is on record?
Its progeny production is 6.57 ± 1.1%.

How did the progeny production turn out when CC(=O)N1c2ccccc2NC2=C(C(=O)CC(C)(C)C2)C1c1ccc(OCc2ccccc2)cc1 (stereo not given) was run?
The progeny production was 4.92 ± 0.34%.

same assay, conditions: infection time 6 days; 100 µM

With CC(C)=CCC/C(C)=C/CNCCNC1C2CC3CC(C2)CC1C3 (stereo not given) as the compound, how does the progeny production read?
The progeny production was 30 ± 23%.

CC(=O)N[C@H](C)C(=O)N[C@H](Cc1ccccc1)C(=O)O was tested. Which progeny production did it give?
Its progeny production is 10 ± 3.2%.

Fc1cccc(Cl)c1C1CC(c2ccc(Cl)cc2)Nc2nnnn21 (stereo not given) was tested. Which progeny production did it give?
Its progeny production is 7.47 ± 2.1%.

With Cc1ccccc1NC(=O)Nc1cccc([N+](=O)[O-])c1 as the compound, how does the progeny production read?
The progeny production was 13.8 ± 4.8%.

For CN(C/C=C/C#CC(C)(C)C)Cc1cccc2ccccc12, which progeny production is on record?
Its progeny production is 17.7 ± 11%.

NS(=O)(=O)c1ccc(NC(=O)NC(c2ccccc2)c2ccccc2)cc1 was tested. Which progeny production did it give?
Its progeny production is 16.9 ± 14%.

CCO/N=C/c1ccc(OCCCCN2CCN(c3ccncc3)C2=O)cc1 was tested. Which progeny production did it give?
The progeny production was 9.79 ± 7.8%.

How did the progeny production turn out when N[C@H](CCC(=O)N[C@@H](Cc1c[nH]c2ccccc12)C(=O)O)C(=O)O was run?
Its progeny production is 14.8 ± 3.7%.

Nc1nc(N)c2c(Sc3ccccc3)cccc2n1 was tested. Which progeny production did it give?
The progeny production was 16.4 ± 12%.

With O=C1[C@H](CC[C@H](O)c2ccc(F)cc2)[C@@H](c2ccc(O)cc2)N1c1ccc(F)cc1 as the compound, how does the progeny production read?
Its progeny production is 21 ± 14%.

Which progeny production does the source give for NC[C@H]1OB(O)c2c(OCCCO)cccc21 here?
Its progeny production is 6.44 ± 4.8%.

With Nc1nc2c(Cc3cccnc3)c[nH]c2c(=O)[nH]1 as the compound, how does the progeny production read?
Its progeny production is 16.4 ± 9.7%.

C/C(=N\NC(=O)C1CC1c1ccccc1)c1ccc(NC(=O)c2ccco2)cc1 (stereo not given) was tested. Which progeny production did it give?
Its progeny production is 6.87 ± 1.1%.

Which progeny production does the source give for O=C(Nc1ccc(N2CCN(C(=O)c3ccccc3)CC2)cc1)c1ccc2c(c1)OCO2 here?
The progeny production was 15.6 ± 10%.

O=C(CCc1ccc2c(c1)OCO2)NCc1ccc(-c2ccccc2F)cc1 was tested. Which progeny production did it give?
The progeny production was 14 ± 6.8%.

For O=C(O)c1ccc(-n2nc(-c3ccccc3O)nc2-c2ccccc2O)cc1, which progeny production is on record?
The progeny production was 16.7 ± 7.4%.

How did the progeny production turn out when Nc1nc2c(ncn2/C=C2/CC2(CO)CO)c(=O)[nH]1 was run?
The progeny production was 11.8 ± 3.7%.

How did the progeny production turn out when O=C(O)CCNC(=O)c1ccccc1 was run?
The progeny production was 16.4 ± 8.7%.

How did the progeny production turn out when CCCCCCCCCN1C[C@@H](O)[C@H](O)[C@@H](O)[C@@H]1CO was run?
The progeny production was 11.9 ± 5.5%.

With CC(=O)N1c2ccccc2NC2=C(C(=O)CC(C)(C)C2)C1c1ccc(OCc2ccccc2)cc1 (stereo not given) as the compound, how does the progeny production read?
The progeny production was 9.82 ± 5.5%.
